Structures are written as SMILES. Records with an inconclusive call do not appear. Unmarked numbers belong to inactive results. Activity calls are given as the source filed them. Calls follow the shape of the dose curve; as a rule, active = well fitted cell-killing curve with a large enough effect in the repeat runs; inconclusive = weak or mixed curves, or effect the other way; inactive = flat fitted curve, though single readings scatter.

Data on 70 compounds can be found in PubChem BioAssay (Tox21).

The nature of assay [1]: cAMP Responsive Elements (CRE) small molecule antagonists, cell-based qHTS assay: qHTS cell viability counter screen (AID 2060913). Also: nearly all actives have a fitted effect of over 40% in size. In a few lines:
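CRE-bla HEK293T cells were seeded in assay medium with 10% dialyzed FBS, incubated 18 hrs at 37 C, then exposed to compounds plus 0.25 uM final NKH477 for 3 hrs. Viability was read by CellTiter-Glo luminescence after 30 min, in the same wells.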
(In general: Quantitative high-throughput screening tests each substance at several concentrations.)

A short description of assay [2]: cAMP Responsive Elements (CRE) small molecule agonists, cell-based qHTS assay: qHTS cell viability counter screen (AID 2060914). Also: nearly all actives have a fitted effect of over 50% in size. In a few lines: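 In the same wells as the reporter read, viability of CRE-bla HEK 293T cells was quantified by CellTiter-Glo luminescence after a 3 h compound exposure.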
% is scaled to controls: 0 for no effect and ±100 for the full control effect.

`O=C(O)Cc1ccc(-c2ccccc2)cc1`: the Potency entry in assay [1] and in assay [2] was “inactive” each time.

In the case of `COC(=O)/C=C(/C)N`, the Potency result in assay [1] and in assay [2] was “inactive” each time.

Regarding `ClC(Cl)(Br)Br`, the Potency entry in assay [1] and in assay [2] was “inactive” throughout.

For the compound `CCCCOc1ccc(OCCCN2CCOCC2)cc1`, the Potency result in assay [1] and in assay [2] was “inactive” in each case.

As to `Oc1cccc2c(O)cccc12`, the Potency result in assay [1] and in assay [2] was “inactive” throughout.

Take `COc1cc(C)cc(O)c1`: the Potency result in assay [1] and in assay [2] was “inactive” throughout.

As for `O=C(O)CNC(=O)CNC(=O)CNC(=O)CSC(=O)c1ccccc1`, the Potency entry in assay [1] and in assay [2] was “inactive” throughout.

Regarding `O=[N+]([O-])c1ccccc1CCO`, the Potency result in assay [1] and in assay [2] was “inactive” in each case.

As for `C[C@@H](N)C(=O)O`, the Potency entry in assay [1] and in assay [2] was “inactive” throughout.

Regarding `O=C(OCC1CCC2OC2C1)C1CCC2OC2C1` (stereo not given), the Potency entry in assay [1] and in assay [2] was “inactive” throughout.

In the case of `CC(C)(COC(=O)c1ccccc1)COC(=O)c1ccccc1`, the Potency entry in assay [1] and in assay [2] was “inactive” throughout.

Consider `CCOC(OCC)C(=O)c1ccccc1`, for which the Potency entry in assay [1] and in assay [2] was “inactive” each time.

As for `O=C(O)Cn1cnnn1`, the Potency result in assay [1] and in assay [2] was “inactive” throughout.

With `Cc1cc(C)c(NC(=O)CN(CC(=O)O)CC(=O)O)c(C)c1Br`, the Potency result in assay [1] and in assay [2] was “inactive” in each case.

Regarding `CCCCN1C(=O)[C@@H]([C@H](O)C2CCCCC2)NC(=O)C12CCN(Cc1ccc(Oc3ccc(C(=O)O)cc3)cc1)CC2`, the Potency entry in assay [1] and in assay [2] was “inactive” each time.

As to `C/C=C(\C)C(=O)OCCC(C)CCC=C(C)C` (stereo not given), the Potency result in assay [1] and in assay [2] was “inactive” throughout.

For `CCCCCCC(CO)CCCC` (stereo not given), the Potency result in assay [1] and in assay [2] was “inactive” each time.

Turning to `C=C(C)c1cccc(C(C)(C)N=C=O)c1`, the Potency result in assay [1] and in assay [2] was “inactive” in each case.

Consider `CCc1cccc(CC)c1N(COC)C(=O)CS(=O)(=O)O`, for which the Potency entry in assay [1] and in assay [2] was “inactive” each time.

On to `C[C@@H]1CCN(C(=O)[C@H](CCCN=C(N)N)NS(=O)(=O)c2cccc3c2NC[C@H](C)C3)[C@@H](C(=O)O)C1`, for which the Potency result in assay [1] and in assay [2] was “inactive” throughout.

`CNC(=O)c1c(I)c(NC(=O)CCCCC(=O)Nc2c(I)c(C(=O)O)c(I)c(C(=O)NC)c2I)c(I)c(C(=O)O)c1I`: the Potency entry in assay [1] and in assay [2] was “inactive” in each case.

With `Cc1cccc(NC(=S)N(C)C)c1`, the Potency result in assay [1] and in assay [2] was “inactive” throughout.

For `CC(=O)CC(=O)Nc1ccccc1`, the Potency entry in assay [1] and in assay [2] was “inactive” throughout.

As to `CCOC(=O)OC(=O)OCC`, the Potency result in assay [1] and in assay [2] was “inactive” each time.

As to `CCCCNc1cc(C(=O)O)cc(S(N)(=O)=O)c1Oc1ccccc1`, the Potency result in assay [1] and in assay [2] was “inactive” in each case.

For `CCCCN1CCCC1C(=O)Nc1c(C)cc(C)cc1C` (stereo not given), the Potency result in assay [1] and in assay [2] was “inactive” throughout.

Turning to `O=C(Nc1cccc(Cl)c1)OCC#CCCl`, the Potency result in assay [1] and in assay [2] was “inactive” each time.

Take `c1ccc2occc2c1`: the Potency result in assay [1] and in assay [2] was “inactive” each time.

Regarding `NC(=O)c1ccccc1O`, the Potency entry in assay [1] and in assay [2] was “inactive” throughout.

In the case of `Nc1ccc2c(c1)C(=O)c1ccccc1C2=O`, the Potency result in assay [1] and in assay [2] was “inactive” each time.

With `Cn1c(=O)c2c(ncn2CC2OCCO2)n(C)c1=O`, the Potency entry in assay [1] and in assay [2] was “inactive” each time.

For the compound `CC(=O)Nc1ccc(N)cc1`, the Potency result in assay [1] and in assay [2] was “inactive” each time.

On to `Cc1cccc2c1ccc1ccccc12`, for which the Potency entry in assay [1] and in assay [2] was “inactive” each time.

Turning to `CC(=O)Nc1ccc(CC(=O)O)cc1`, the Potency result in assay [1] and in assay [2] was “inactive” in each case.

On to `NC(=O)c1cnccn1`, for which the Potency entry in assay [1] and in assay [2] was “inactive” throughout.

As for `CCc1cccc(C)c1`, the Potency entry in assay [1] and in assay [2] was “inactive” in each case.

Take `O=Cc1ccccc1[N+](=O)[O-]`: the Potency entry in assay [1] and in assay [2] was “inactive” each time.

With `C#CCN(C)Cc1ccccc1`, the Potency entry in assay [1] and in assay [2] was “inactive” each time.

Consider `CCOC(=O)c1ccccc1`, for which the Potency entry in assay [1] and in assay [2] was “inactive” throughout.

In the case of `COc1ccc2[nH]c(S(=O)Cc3ncc(C)c(OC)c3C)nc2n1` (stereo not given), the Potency entry in assay [1] and in assay [2] was “inactive” in each case.

As for `O=C1NC(=O)[C@@H]2CC=CC[C@H]12`, the Potency entry in assay [1] and in assay [2] was “inactive” in each case.

With `CCC(=O)O[C@]1(C(=O)SCF)[C@H](C)C[C@H]2[C@@H]3C[C@H](F)C4=CC(=O)C=C[C@]4(C)[C@@]3(F)[C@@H](O)C[C@@]21C`, the Potency result in assay [1] and in assay [2] was “inactive” throughout.

`NC(CSCC(=O)O)C(=O)O` (stereo not given): the Potency entry in assay [1] and in assay [2] was “inactive” each time.

In the case of `OCCN(CCO)c1ccccc1`, the Potency entry in assay [1] and in assay [2] was “inactive” throughout.

As for `C[C@H]1C[C@H]2[C@@H]3CCC4=CC(=O)C=C[C@]4(C)[C@@]3(Cl)[C@@H](O)C[C@]2(C)[C@@]1(O)C(=O)CO`, the Potency entry in assay [1] and in assay [2] was “inactive” throughout.

Regarding `OCCN1CN(CCO)CN(CCO)C1`, the Potency entry in assay [1] and in assay [2] was “inactive” each time.

Take `CC(C)(C)CC(C)(C)c1ccc(Nc2ccc(C(C)(C)CC(C)(C)C)cc2)cc1`: the viability change, negative = cytotoxic in assay [1] was -5.06% [at 8.39 µM]. The activity change, negative = cytotoxicity in assay [2] was 6.62% [at 8.39 µM].

With `C1CCC2(CCCCO2)OC1`, the Potency entry in assay [1] and in assay [2] was “inactive” in each case.

With `COc1ccc(OC)c(N=Nc2c(O)ccc3ccccc23)c1`, the Potency result in assay [1] and in assay [2] was “inactive” in each case.

For the compound `COC(=O)c1ccccc1C(=O)O`, the Potency result in assay [1] and in assay [2] was “inactive” in each case.

As to `CC1OCCC1=O` (stereo not given), the Potency result in assay [1] and in assay [2] was “inactive” in each case.

As to `CCN(CC)CCOC(=O)C(Cc1cccc2ccccc12)CC1CCCO1` (stereo not given), the Potency entry in assay [1] and in assay [2] was “inactive” throughout.

Regarding `COC(=O)c1ccc(C)cc1C1=NC(C)(C(C)C)C(=O)N1` (stereo not given), the Potency entry in assay [1] and in assay [2] was “inactive” each time.

`CC(=O)c1cc2ccccc2s1`: the Potency result in assay [1] and in assay [2] was “inactive” throughout.

Turning to `ClC/C=C/CCl`, the Potency entry in assay [1] and in assay [2] was “inactive” in each case.

On to `CC(=O)OCCCc1ccccc1`, for which the Potency entry in assay [1] and in assay [2] was “inactive” in each case.

With `CCCCCC(=O)CC`, the Potency result in assay [1] and in assay [2] was “inactive” throughout.

Turning to `CN(C(=O)C(Cl)Cl)c1ccc(OC(=O)c2ccco2)cc1`, the Potency result in assay [1] and in assay [2] was “inactive” in each case.

On to `COc1ccc(/C=C/c2cc(OC)cc(=O)o2)cc1`, for which the Potency result in assay [1] and in assay [2] was “inactive” throughout.

In the case of `O=S1OCCO1`, the Potency result in assay [1] and in assay [2] was “inactive” throughout.

Take `CCCCCCCCCCC[C@@H](C[C@@H]1OC(=O)[C@H]1CCCCCC)OC(=O)[C@H](CC(C)C)NC=O`: the Potency entry in assay [1] and in assay [2] was “inactive” throughout.

With `CC(C)CCCCCCc1ccc(OCCOCCO)cc1`, the Potency entry in assay [1] and in assay [2] was “inactive” each time.

For `C[N+]1([O-])CCOCC1`, the Potency entry in assay [1] and in assay [2] was “inactive” in each case.

As for `Nc1nc(F)nc2c1ncn2[C@@H]1O[C@H](CO)[C@@H](O)[C@@H]1O`, the Potency entry in assay [1] and in assay [2] was “inactive” each time.

For the compound `CO[Si](CCCNCCN)(OC)OC`, the Potency entry in assay [1] and in assay [2] was “inactive” throughout.

Regarding `C=C(C)C(=O)OCCCCCCCCCC`, the Potency entry in assay [1] and in assay [2] was “inactive” each time.

As for `CCCCC/C=C/C=C/C=O`, the Potency entry in assay [1] and in assay [2] was “inactive” each time.

With `Cc1cccc2cccnc12`, the Potency result in assay [1] and in assay [2] was “inactive” each time.

Consider `CC1=CC[C@@]23C[C@@H]1C(C)(C)[C@@H]2CC[C@H]3C`, for which the Potency entry in assay [1] and in assay [2] was “inactive” each time.

For the compound `CCO[Si](CCCCl)(OCC)OCC`, the Potency result in assay [1] and in assay [2] was “inactive” throughout.
